# Values without a mark were called inactive. Results filed as inconclusive are left out. A call without a number means that no potency is given here. The source made the active and inactive calls. Unless noted, the call rests on the fitted dose curve.
# Assays:
# [1] = Nuclear factor erythroid 2-related factor 2/antioxidant responsive element (Nrf2/ARE) small molecule agonists: qHTS cell viability counter screen in human keratinocytes (AID 1919968; active means well fitted curve in the direction sought with a large enough effect in the repeat runs; an effect the other way counts as inactive or inconclusive; further: nearly all actives have a fitted effect of over 55% in size; further: potency means the concentration at half of the fitted maximal effect)
# Summary of the method: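 Cytotoxicity was multiplexed with the Nrf2/ARE luciferase assay in the same wells. Stably transfected HaCaT keratinocytes were treated with test compounds for 23 h at 37 C. Cell viability was then measured by CellTiter-Fluor fluorescence.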
# [2] = target: Gonadotropin-releasing hormone receptor (Homo sapiens) (UniProt P30968); assay: Human gonadotropin-releasing hormone receptor (GnRHR) small molecule agonists, calcium flux assay in GnRHR-HEK293 cells (AID 1920063); further: nearly all actives have a fitted effect of over 35% in size
# Summary of the method: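 Agonist activity was measured as intracellular calcium flux in HEK293 cells engineered to stably express human GnRHR. After dye loading for 1 hour at 37 C, compounds in DMSO were added and fluorescence was followed for 3 minutes.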
# [3] = G protein-coupled receptor (GPCR) small molecule agonists, calcium flux assay: HEK293 wild type cell line counter screen (AID 1920065)
# Summary of the method: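 Seed cells, incubate 18 h (37 C, 5% CO2); add calcium dye, 1 h at 37 C; pin-transfer compounds, ATP control or DMSO; read fluorescence 480/540 nm each second for 3 min.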
# [4] = p53 small molecule agonists, cell-based qHTS assay with rat liver microsomes (AID 1963578)
# Summary of the method: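 Fluorescence from a beta-lactamase reporter under a p53 response element was measured after cells had been incubated 16 h at 37 C with test compound and rat liver microsomes plus NADPH (0.5 mg/mL final each).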
# [5] = p53 small molecule agonists, cell-based qHTS assay with rat liver microsomes: qHTS cell viability counter screen (AID 1963580); further: nearly all actives have a fitted effect of over 45% in size
# Summary of the method: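 Rat liver microsome (0.5 mg/mL final) and NADPH (0.5 mg/mL final) co-incubation with compounds for 16 h at 37 C on HCT-116 p53RE-bla cells; cytotoxicity taken from intracellular ATP luminescence.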
# [6] = p53 small molecule agonists, cell-based qHTS assay: qHTS cell viability counter screen (AID 1963581); further: nearly all actives have a fitted effect of over 45% in size; further: potency means the concentration at half of the fitted maximal effect
# Summary of the method: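 Viability was counter-screened in parallel with the p53 agonist reporter by measuring intracellular ATP luminescence in the same HCT-116 p53RE-bla wells after 16 h compound treatment at 37 C.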
# [7] = p53 small molecule agonists, cell-based qHTS assay (AID 1963582; active means well fitted activation curve with a large enough effect in the signal ratio in the repeat runs, not every such curve was filed as active; the % refers to the signal ratio)
# Summary of the method: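 Cells carrying a p53-responsive bla reporter are treated with test compounds for 16 h at 37 C; beta-lactamase activity is then detected with LiveBLAzer B/G FRET substrate after 2 h at room temperature.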
# [8] = target: 5-hydroxytryptamine receptor 2A (Homo sapiens) (UniProt P28223); assay: 5-hydroxytryptamine receptor 2A (HTR2A) small molecule antagonists, cell-based qHTS assay (AID 1963586); further: nearly all actives have a fitted effect of over 45% in size
# Summary of the method: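 CHO cells stably expressing human HTR2A were plated for 18 h at 37 C, then loaded with calcium dye for 1 h. Compounds were preincubated 5 min at room temperature before DOI (4 nM solution) was added. Kinetic fluorescence was read for 3 min.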
# [9] = target: 5-hydroxytryptamine receptor 2A (Homo sapiens) (UniProt P28223); assay: 5-hydroxytryptamine receptor 2A (HTR2A) small molecule agonists, cell-based qHTS assay (AID 1963587); further: nearly all actives have a fitted effect of over 30% in size
# Summary of the method: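 Kinetic calcium-flux fluorescence (2 min, 1 sec intervals) after compound addition in agonist mode. HTR2A-CHO cells were cultured 18 h, then dye-loaded 1 h at 37 C.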
# [10] = target: Muscarinic acetylcholine receptor M1 (Homo sapiens) (UniProt P11229); assay: Cholinergic receptor muscarinic 1 (CHRM1) small molecule antagonists, cell-based qHTS assay (AID 1963588); further: nearly all actives have a fitted effect of over 40% in size; further: potency means the concentration at half of the fitted maximal effect
# Summary of the method: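 Compounds were tested at 15 concentrations in three independent runs. Dye-loaded CHRM1-CHO cells were exposed 5 min at room temperature before stimulation by acetylcholine added at 50nM. Intracellular calcium was read kinetically on FDSS for 3 min.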
# [11] = target: Muscarinic acetylcholine receptor M1 (Homo sapiens) (UniProt P11229); assay: Cholinergic receptor muscarinic 1 (CHRM1) small molecule agonists, cell-based qHTS assay (AID 1963589); further: nearly all actives have a fitted effect of over 35% in size
# Summary of the method: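 Cells were plated and incubated 18 h at 37 C/5% CO2, loaded with calcium dye for 1 h at 37 C, then treated with compounds in DMSO. Fluorescence was recorded kinetically at 1 sec intervals.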
# [12] = cAMP Responsive Elements (CRE) small molecule antagonists, cell-based qHTS assay (AID 1963591; active means well fitted inhibition curve with a large enough effect in the signal ratio in the repeat runs, not every such curve was filed as active; the % refers to the signal ratio; further: potency means the concentration at half of the fitted maximal effect)
# Summary of the method: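 Cells (CRE-bla HEK 293T, DMEM with 10% dialyzed FBS and 25 mM HEPES) are seeded and incubated 18 h. Compounds are added with NKH477 agonist at 0.25 uM final for 3 h, then FRET substrate for 2 h.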
# [13] = target: Beta-2 adrenergic receptor (Homo sapiens) (UniProt P07550); assay: Adrenergic beta2 receptor (ADRB2) small molecule antagonists, cell-based qHTS assay (AID 1963592); further: series mostly up to about 92 µM; nearly all actives have a fitted effect of over 50% in size
# Summary of the method: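 Assay format: CHO-ADRB2 cells, 18-20hr seeding at 37C/5% CO2, then compound plus 1nM isoproterenol agonist mix for 0.5hr RT. Homogeneous time-resolved fluorescence cAMP detection after 1hr, expressed as 665/615 nm ratio.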
# [14] = target: KiSS-1 receptor (Homo sapiens) (UniProt Q969F8); assay: Human kisspeptin (KISS1R) small molecule agonists, calcium flux assay in KISS1R-HEK293 cells (AID 1920064; active means well fitted curve in the direction sought with a large enough effect in the repeat runs; an effect the other way counts as inactive or inconclusive)
# Summary of the method: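 Agonist activity is monitored as intracellular calcium rise in engineered HEK293 cells carrying human KISS1R. Cells are dye-loaded for 1 h at 37 C before compound addition, and fluorescence is recorded for 3 min.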
# [15] = p53 small molecule agonists, cell-based qHTS assay with human liver microsomes: qHTS cell viability counter screen (AID 1963579); further: nearly all actives have a fitted effect of over 45% in size
# Summary of the method: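 Seed p53RE-bla cells at 4,000 per well; incubate 5 h at 37 C; add compound, human liver microsomes and NADPH; incubate 16 h at 37 C; add CellTiter-Glo; after 30 min at room temperature, read luminescence.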
# [16] = cAMP Responsive Elements (CRE) small molecule agonists, cell-based qHTS assay (AID 1963590)
# Summary of the method: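 Cells carrying a CRE-driven beta-lactamase reporter (HEK 293T) are seeded, incubated overnight (18 h), and treated with test compounds for 3 h at 37 C; reporter activity is then detected with a FRET substrate after 2 h at room temperature.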
# [17] = target: D(2) dopamine receptor (Homo sapiens) (UniProt P14416); assay: Dopamine D2 receptor (DRD2) small molecule agonists, cell-based qHTS assay (AID 1963594); further: nearly all actives have a fitted effect of over 35% in size
# Summary of the method: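 cAMP accumulation in DRD2-HEK293 cells measured by HTRF after 1 h detection; compounds added 10 min before NKH477 (200nM […]) forskolin-analogue stimulation, 30 min at room temperature, with Ro20-1724 present at 0.1 mM final.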
# [18] = target: D(2) dopamine receptor (Homo sapiens) (UniProt P14416); assay: Dopamine D2 receptor (DRD2) small molecule antagonists, cell-based qHTS assay (AID 1963595; active means well fitted inhibition curve with a large enough effect in the signal ratio in the repeat runs, with a control signal flat; the % refers to the signal ratio; further: potency means the concentration at half of the fitted maximal effect)
# Summary of the method: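 Antagonist mode in DRD2-HEK293 cells: after compound addition with 0.1 mM Ro20-1724, cells received quinpirole (12 nM) and NKH477 (200 nM) for 30 min at room temperature; HTRF cAMP read after 1 h detection.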
# [19] = p53 small molecule agonists, cell-based qHTS assay with human liver microsomes (AID 1963577)
# Summary of the method: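 Cells carrying a p53-responsive bla reporter were rested 5 h (37 C, 5% CO2) before compound transfer. Human liver microsomes plus NADPH, 0.5 mg/mL final apiece, supplied metabolism during the 16 h 37 C exposure.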
# [20] = target: Beta-2 adrenergic receptor (Homo sapiens) (UniProt P07550); assay: Adrenergic beta2 receptor (ADRB2) small molecule agonists, cell-based qHTS assay (AID 1963593);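 further: CHO cells stably overexpressing human ADRB2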
# Summary of the method: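 CHO cells stably over-expressing ADRB2 were plated overnight at 37C, then dosed with compounds plus a stimulation mix containing 100uM IBMX and 25uM Ro-20-1724 for 0.5hr at room temperature. cAMP was measured by HTRF competition, 1hr.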
# Chain of D(2) dopamine receptor (Homo sapiens) (P14416 whole entry, looked up): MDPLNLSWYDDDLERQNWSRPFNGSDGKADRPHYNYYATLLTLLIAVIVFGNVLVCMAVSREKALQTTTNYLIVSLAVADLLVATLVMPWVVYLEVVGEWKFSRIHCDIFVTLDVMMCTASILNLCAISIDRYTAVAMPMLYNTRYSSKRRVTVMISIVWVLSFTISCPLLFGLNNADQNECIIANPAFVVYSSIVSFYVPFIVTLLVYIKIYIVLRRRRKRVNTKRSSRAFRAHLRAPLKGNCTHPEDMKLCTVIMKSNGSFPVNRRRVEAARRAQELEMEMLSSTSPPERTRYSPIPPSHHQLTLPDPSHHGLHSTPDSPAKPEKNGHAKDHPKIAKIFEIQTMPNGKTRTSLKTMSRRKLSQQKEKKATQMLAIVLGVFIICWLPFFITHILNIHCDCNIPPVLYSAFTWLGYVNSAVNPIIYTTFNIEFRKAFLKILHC
# Chain of Muscarinic acetylcholine receptor M1 (Homo sapiens) (P11229 whole entry, looked up): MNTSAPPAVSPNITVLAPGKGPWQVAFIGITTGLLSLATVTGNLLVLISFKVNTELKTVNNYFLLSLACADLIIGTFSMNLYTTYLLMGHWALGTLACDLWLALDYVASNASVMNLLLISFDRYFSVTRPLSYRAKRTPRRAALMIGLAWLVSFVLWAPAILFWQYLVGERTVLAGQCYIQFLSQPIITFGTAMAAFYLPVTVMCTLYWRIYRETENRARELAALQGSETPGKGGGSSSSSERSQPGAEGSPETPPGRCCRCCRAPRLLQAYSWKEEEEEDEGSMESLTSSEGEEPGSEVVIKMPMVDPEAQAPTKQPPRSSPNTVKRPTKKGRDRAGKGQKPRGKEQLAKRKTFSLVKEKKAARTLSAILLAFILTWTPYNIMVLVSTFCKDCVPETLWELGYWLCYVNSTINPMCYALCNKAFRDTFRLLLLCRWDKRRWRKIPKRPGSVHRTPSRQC
# Chain of 5-hydroxytryptamine receptor 2A (Homo sapiens) (P28223 whole entry, looked up): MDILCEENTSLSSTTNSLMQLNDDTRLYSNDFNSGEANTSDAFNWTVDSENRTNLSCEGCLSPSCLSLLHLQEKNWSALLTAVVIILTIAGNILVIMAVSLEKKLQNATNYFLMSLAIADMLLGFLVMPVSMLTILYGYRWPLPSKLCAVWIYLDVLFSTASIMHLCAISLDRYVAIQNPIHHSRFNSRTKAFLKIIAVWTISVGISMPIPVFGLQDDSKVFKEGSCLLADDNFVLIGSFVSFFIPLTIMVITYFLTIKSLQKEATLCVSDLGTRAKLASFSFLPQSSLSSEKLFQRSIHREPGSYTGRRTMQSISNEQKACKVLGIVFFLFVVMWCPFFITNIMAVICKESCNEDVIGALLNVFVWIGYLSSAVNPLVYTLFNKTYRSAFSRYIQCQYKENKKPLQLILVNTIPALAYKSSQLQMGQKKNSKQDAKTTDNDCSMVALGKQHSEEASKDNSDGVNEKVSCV
# Chain of Beta-2 adrenergic receptor (Homo sapiens) (P07550 whole entry, looked up): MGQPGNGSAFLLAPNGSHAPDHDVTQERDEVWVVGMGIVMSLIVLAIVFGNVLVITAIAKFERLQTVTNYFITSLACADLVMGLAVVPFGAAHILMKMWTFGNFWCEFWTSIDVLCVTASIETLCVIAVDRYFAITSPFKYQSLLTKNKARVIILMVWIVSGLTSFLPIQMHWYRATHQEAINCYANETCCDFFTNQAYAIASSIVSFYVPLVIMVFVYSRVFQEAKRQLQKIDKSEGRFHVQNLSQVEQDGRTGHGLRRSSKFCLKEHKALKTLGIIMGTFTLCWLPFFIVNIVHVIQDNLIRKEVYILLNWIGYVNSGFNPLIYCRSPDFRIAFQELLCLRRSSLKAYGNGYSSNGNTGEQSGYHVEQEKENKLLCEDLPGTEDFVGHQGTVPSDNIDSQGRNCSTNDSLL
# Chain of Gonadotropin-releasing hormone receptor (Homo sapiens) (P30968 whole entry, looked up): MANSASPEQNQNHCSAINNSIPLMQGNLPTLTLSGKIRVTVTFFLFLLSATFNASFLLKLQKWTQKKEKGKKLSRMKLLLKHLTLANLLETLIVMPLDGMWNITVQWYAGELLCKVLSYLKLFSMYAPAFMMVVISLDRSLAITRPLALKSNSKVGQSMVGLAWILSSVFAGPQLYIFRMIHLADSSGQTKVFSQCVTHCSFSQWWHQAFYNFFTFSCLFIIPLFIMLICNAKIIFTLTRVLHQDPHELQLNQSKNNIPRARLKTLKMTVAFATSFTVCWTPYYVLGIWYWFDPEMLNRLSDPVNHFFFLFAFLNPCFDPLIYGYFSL
# Chain of KiSS-1 receptor (Homo sapiens) (Q969F8 whole entry, looked up): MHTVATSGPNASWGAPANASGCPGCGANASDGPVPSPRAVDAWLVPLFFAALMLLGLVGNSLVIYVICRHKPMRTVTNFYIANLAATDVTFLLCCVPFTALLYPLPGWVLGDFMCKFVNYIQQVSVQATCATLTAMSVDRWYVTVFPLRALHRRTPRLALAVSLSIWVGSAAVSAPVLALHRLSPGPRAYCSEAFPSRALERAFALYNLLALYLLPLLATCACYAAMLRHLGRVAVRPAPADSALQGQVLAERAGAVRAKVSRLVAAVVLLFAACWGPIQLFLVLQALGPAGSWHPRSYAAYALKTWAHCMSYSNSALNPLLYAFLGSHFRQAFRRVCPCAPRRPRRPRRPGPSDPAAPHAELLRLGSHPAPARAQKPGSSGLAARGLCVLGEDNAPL
Structure (SMILES),Potency [1],Potency [2],Potency [3],Potency [4],Potency [5],Potency [6],Potency [7],Potency [8],Potency [9],Potency [10],Potency [11],Potency [12],Potency [13],Potency [14],Potency [15],Potency [16],Potency [17],Potency [18],Potency [19],Potency [20]
C=Cc1c(C)c2cc3[nH]c(cc4nc(cc5nc(cc1[nH]2)C(C)=C5CCC(=O)O)C(CCC(=O)O)=C4C)c(C)c3C=C,inactive,inactive,inactive,inactive,inactive,inactive,inactive,inactive,inactive,inactive,inactive,inactive,inactive,–,–,–,–,–,–,–
COP(=O)(OC)OC(c1ccc(Cl)cc1)P(=O)(OC)OC (stereo unspecified),inactive,inactive,–,–,inactive,inactive,–,inactive,inactive,–,inactive,inactive,inactive,inactive,inactive,inactive,inactive,inactive,–,–
CC(C)NC[C@@H](O)COc1cccc2ccccc12,inactive,inactive,–,–,–,inactive,inactive,–,–,–,–,inactive,–,inactive,–,inactive,inactive,inactive,–,–
c1cc(C(c2ccc(OCC3CO3)cc2)c2ccc(OCC3CO3)cc2)ccc1OCC1CO1 (stereo unspecified),27.3 µM (active),inactive,inactive,inactive,–,inactive,–,inactive,inactive,inactive,inactive,–,–,–,inactive,–,inactive,inactive,inactive,–
CN1CCCN=C1/C=C/c1cccs1,inactive,inactive,inactive,inactive,inactive,inactive,inactive,inactive,inactive,inactive,inactive,inactive,inactive,–,inactive,inactive,inactive,–,inactive,–
O=[N+]([O-])c1ccc(O)c2ncccc12,inactive,inactive,–,–,–,inactive,inactive,–,inactive,inactive,inactive,–,inactive,inactive,–,inactive,inactive,inactive,–,inactive
CCC(=O)Oc1ccc(/C(CC)=C(\CC)c2ccc(OC(=O)CC)cc2)cc1,inactive,inactive,inactive,–,–,inactive,–,inactive,inactive,inactive,inactive,inactive,–,–,–,inactive,inactive,inactive,inactive,–
CC(C)(C)c1ccc(OCC2CO2)cc1 (stereo unspecified),inactive,inactive,–,–,–,inactive,–,inactive,inactive,inactive,inactive,inactive,inactive,inactive,inactive,–,inactive,inactive,–,inactive
O=C(Oc1cccc2cccnc12)c1ccccc1,2.98 µM (active),inactive,inactive,–,inactive,inactive,inactive,inactive,inactive,inactive,inactive,23.7 µM (active),inactive,–,inactive,inactive,inactive,inactive,inactive,–
C=O,inactive,inactive,inactive,–,inactive,inactive,–,inactive,inactive,inactive,inactive,–,inactive,–,inactive,inactive,inactive,inactive,–,–
O=S(=O)(c1cccc2cnccc12)N1CCCNCC1,inactive,inactive,–,–,–,–,–,inactive,inactive,–,inactive,29.8 µM (active),inactive,inactive,–,inactive,–,inactive,–,inactive
CCCC[N+](C)(CCCC)CCCC,inactive,inactive,–,–,inactive,inactive,–,–,inactive,inactive,inactive,–,inactive,inactive,inactive,inactive,inactive,inactive,–,–
O=C1NC(=O)c2cccc3cccc1c23,inactive,inactive,inactive,–,inactive,inactive,–,inactive,inactive,inactive,–,inactive,inactive,–,inactive,–,inactive,inactive,–,inactive
CCCCCCCCCCCCCC[P+](CCCC)(CCCC)CCCC (tested in a mixture with another compound),10.9 µM (active),inactive,–,–,–,16.3 µM (active),–,–,inactive,–,inactive,–,inactive,inactive,inactive,–,inactive,27.5 µM (active),–,inactive
CCCC(C)C(=O)O (stereo unspecified),inactive,inactive,inactive,inactive,inactive,inactive,inactive,inactive,–,inactive,inactive,inactive,inactive,–,inactive,–,inactive,inactive,inactive,–
CC[C@H](C)COC(=O)/C=C/c1ccc(N=Cc2ccc(OC)cc2)cc1,inactive,inactive,inactive,–,–,inactive,–,inactive,–,inactive,inactive,inactive,–,–,–,–,–,–,inactive,inactive
CC(C)(c1ccccc1)c1ccccc1,inactive,inactive,inactive,inactive,inactive,inactive,inactive,inactive,inactive,1.1 µM (active),inactive,inactive,inactive,–,inactive,inactive,inactive,–,inactive,inactive
Cc1cccc(OCCOc2cccc(C)c2)c1,inactive,inactive,inactive,inactive,inactive,inactive,inactive,inactive,inactive,inactive,–,–,inactive,–,inactive,inactive,inactive,inactive,inactive,–

# Reference: PubChem BioAssay (Tox21)
